The list is not random: actives were taken first. Their share in the collection is about 0.37%.
Rac1 act GTP bind – human Rac1 activated mutant GTP binding change; P63000; GST-Rac1 activated beads, fluorescent GTP binding, flow cytometry; actives lie on both sides; 100% means binding = to untreated wells; percent activity (GTP binding), % at 10 µM; hit rate 0.11% among 190,000; AID 764;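 active means GTP binding at least 20 percentage points away from the 100% baseline, in either direction, so actives lie on both sides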
HRas wt GTP – modulators of GTP binding to human HRas wildtype; GST-Ras wt beads, Bodipy-FL-GTP binding, flow cytometry; actives lie on both sides; GTP binding activity, % at 10 µM; hit rate 0.14% among 190,000; P01112;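 active means GTP binding activity at least 20% away from the 100% baseline, either lowered as inhibitor or raised as activator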;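 further: 0% = unlabeled GTP competition control and 100% = no-compound control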
Target sequence (P01112 whole entry, looked up): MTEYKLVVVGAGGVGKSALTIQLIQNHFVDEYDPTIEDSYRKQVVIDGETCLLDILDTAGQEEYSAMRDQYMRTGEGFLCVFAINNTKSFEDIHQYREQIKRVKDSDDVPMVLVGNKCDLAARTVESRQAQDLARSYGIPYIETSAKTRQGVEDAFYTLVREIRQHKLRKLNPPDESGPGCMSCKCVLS
Cdc42 wt – changes GTP binding to wildtype human Cdc42. GST-Cdc42 beads, Bodipy-GTP binding, flow cytometry; actives lie on both sides. percent activity (GTP binding), % at 10 µM. hit rate 0.2% among 190,000. AID 761;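 active means percent activity GTP binding at least 20 points away from the 100% baseline, either down as inhibitor or up as activator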;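 further: median bead fluorescence of bound Bodipy-FL-GTP at 100 nM; 0% = excess unlabeled GTP control and 100% = no compound control; below 100% means less GTP binding so inhibitor and above means activator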
Target sequence (P60953 whole entry, looked up): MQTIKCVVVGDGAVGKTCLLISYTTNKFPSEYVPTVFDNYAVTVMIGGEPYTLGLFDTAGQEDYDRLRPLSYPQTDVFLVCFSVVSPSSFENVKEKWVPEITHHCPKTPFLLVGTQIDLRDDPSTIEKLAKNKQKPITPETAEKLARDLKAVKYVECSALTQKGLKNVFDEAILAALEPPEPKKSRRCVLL
Rab2A wt mod – changes GTP binding to wildtype dog Rab2A, up or down; P61105; GST-Rab2 wt beads, Bodipy-GTP binding, flow cytometry; GTP binding activity, % at 10 µM; hit rate 0.19% among 190,000; AID 760;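 active means GTP binding activity at least 20 points away from 100%, either lowered or raised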;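 further: 0% = beads with excess unlabeled GTP and 100% = no-compound control corrected for plate trend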
Rab7 wt GTP bind – alters GTP binding to wildtype dog Rab7 | GST-Rab7 beads, fluorescent GTP binding, flow cytometry; actives lie on both sides; untreated = 100%, excess cold GTP = 0% | GTP binding activity (percent of control), % at 10 µM | hit rate 0.055% among 190,000;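 active means fluorescent GTP binding to Rab7 beads changed by at least 20 points from the 100% baseline, either direction, mostly lower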;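 further: median green fluorescence of bound Bodipy-FL-GTP per Rab7 bead population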
Rac1 wt GTP bind – human Rac1 wildtype GTP binding, inhibitors and activators | P63000 | GST-Rac1 beads, fluorescent GTP binding, flow cytometry; actives lie on both sides; 0 = cold GTP competed, 100 = untreated | GTP binding activity (% of control), % at 10 µM | hit rate 0.27% among 190,000;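 active means GTP binding activity at least 20 points away from the 100% control level, either lower or higher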
Starred values were filed as active, the others as inactive; ? = inconclusive; [ ] = dose if it differs, or a comment.

SMILES	Rac1 act GTP bind	HRas wt GTP	Cdc42 wt	Rab2A wt mod	Rab7 wt GTP bind	Rac1 wt GTP bind
COc1ccc(C(=O)c2c(O)cc(-c3ccc(OC)cc3)oc2=O)cc1	116	118	117	118	125*[activator]	137*[activator]
COc1cccc(OC)c1-c1nn2c(-c3cc(-c4ccccc4)n[nH]3)nnc2s1	?	162*[activator]	179*[activator]	167*[activator]	?	206*[activator]
Cc1cc(=O)[nH]c2c(N=Nc3ccc(O)cc3)c(N)nn12	79*	63*	60*	64*	84	56*
S=C(Nc1ccc(Oc2ccc(NC(=S)NC3CCCCC3)cc2)cc1)NC1CCCCC1	99	101	104	101	98	106
CCN1/C(=C\C=C2\C(=O)N(c3ccccc3)C(=S)N2C)Sc2ccccc21	85	78*	83	87	83	83
S=C(Nc1ccc(Oc2ccccc2)cc1)NC1CCCCC1	107	107	115	115	104	141*[activator]
Cc1nnc2ccc(-c3cccc(NC(=O)c4ccc(Cl)nc4)c3)nn12	91	91	91	91	95	86
Cc1c(F)cccc1NS(=O)(=O)c1ccc2c(c1)c(=O)n(C)c(=O)n2C	97	100	97	100	107	93
O=C(Nc1cccc(-c2ccc3nncn3n2)c1)c1ccco1	89	85	86	87	91	77*
NS(=O)(=O)c1ccc(N2N=C(c3ccccc3)CC2c2cccc(F)c2)cc1 (stereo not given)	101	102	61*	100	102	106
Cc1ccccc1NC(=O)C1CCCN(S(=O)(=O)c2cccc3cccnc23)C1 (stereo not given)	100	100	98	97	101	103
Clc1cccc(NCc2cn3cccnc3n2)c1	103	103	104	103	104	105
Cc1cc(C)c2c(n1)sc1c(O)cc(=O)[nH]c12	102	100	104	103	100	107
O=C(COc1ccccc1)N/N=C/c1ccc2c(c1)OCO2	87	88	89	86	93	91
CCOC(=O)c1c(C)[nH]c(C)c1C(=O)COc1ncnc2cc([N+](=O)[O-])ccc12	81	70*	64*	63*	74*	63*
Cc1ccccc1-n1c(SCc2c(C)noc2C)nnc1-c1ccncc1	96	99	97	95	98	98
O=C1NN(c2ccccc2)C(=O)/C1=C/c1ccc(-c2ccc(Cl)c(C(=O)O)c2)o1	84	88	87	87	93	88
O=C(Nc1cnn(C23CC4CC(CC(C4)C2)C3)c1)c1cnn2cccnc12	117	123*[activator]	129*[activator]	121*[activator]	117	138*[activator]
Cc1ccc(S(=O)(=O)N(C)C)cc1NC(=O)CCNC(=O)c1ccccc1Cl	100	99	99	98	97	100
CC(C)(C)OC(=O)N[C@@H](Cc1ccccc1)c1nnc(S(=O)(=O)Cc2cccc(F)c2)o1	99	100	105	101	79*	101
CCCOC(=O)c1c(NC(=O)CCC(=O)O)sc2c1CCCCC2	80	83	81	76*	91	92
CC(C)Cc1csc(NC(=O)c2ccccc2Cl)c1C(=O)O	82	81	78*	80	85	79*
Cc1ccc(S(=O)(=O)N(CC#N)CC#N)cc1	99	98	97	96	98	101
O=C1CN(C(=S)NC(=O)c2ccc(-c3ccccc3)cc2)CCN1	97	102	105	107	109	101
Cc1ccc(/C=C(\CCC(=O)O)c2nc3ccccc3s2)cc1[N+](=O)[O-]	78*	86	83	79*	87	83
COC(=O)CSc1nc2cc(Cl)ccc2c(=O)n1C1CCCC1	92	80	79*	80	90	89
O=C(CN1C(=O)C2C3c4ccccc4C(c4ccccc43)C2C1=O)Nc1cccc(C(=O)O)c1 (stereo not given)	155*[activator]	124*[activator]	125*[activator]	127*[activator]	145*[activator]	130*[activator]
N#Cc1c(C(F)(F)F)cc(-c2ccc(Cl)cc2)[nH]c1=O	78*	81	76*	81	78*	78*
